Compounds without any hit were thinned out: in the full panel of roughly 83,000, 20% have a hit.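 Note: values are percent growth. 100 is the growth of untreated cells, values between 100 and 0 indicate rising inhibition; between -100 and 0 indicates cell death.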 Activity calls are given as the source filed them.
test system: PC-3 prostate; test: NCI-60 one-dose screen, 48 h (100 = growth as untreated, 0 = no growth, -100 = all killed); conditions: 10 µM unless noted
Method: Growth inhibition of the PC-3 human tumor cell line is measured as a screen for anti-cancer activity. Cells are grown in 96 well plates and exposed to the test compound for 48 hours. Compounds are tested at a single concentration, which is 10^-5 M for most compounds. The reported endpoint is percent growth (GI% or GIPRCNT), where numbers from 0 - 100% represent growth inhibition, and numbers from -100% - 0 represent cell death. For example, a value of 40 represents 60% growth inhibition. A value of 0 means no net growth occurred over the course of the experiment. A value of -40 indicates 40% of cells at the beginning of the experiment died by the end of the experiment. A value of -100 means all cells are dead at the end of the experiment.
NCI-60 Human Tumor Cell Lines Screen was performed using the standard one-dose NCI protocol, which is described in more detail at https://dtp.cancer.gov/discovery_development/nci-60/default.htm.
Compounds with GIPRCNT values below 10 were considered active. Activity score was based on GIPRCNT using the following formula: […]
Score is 0 for GIPRCNT values of 100 or above, 50 for GIPRCNT values of 0, and 100 for GIPRCNT values of -100.

Question: With `Nc1cc(F)ccc1NC(=O)c1ccc(NC(=O)C/C=C/c2cccnc2)cn1` as the molecule, how does the growth read?
Answer: 36.9% (inactive)

Question: How did the growth turn out when `ClC(Cl)c1nc(-c2cccs2)n2nc(-c3ccccc3)cc2n1` was run?
Answer: -32.3% (active)

Question: `CCN1C(=O)N(CC)C2C1NN=C1SC(c3ccccc3)=CC(=O)N12` (stereo not given) was tested. Which growth did it give?
Answer: 17.1% (inactive)

Question: `Cc1ccccc1/C=C/c1nn2c(-c3ccoc3C)nnc2s1` was tested. Which growth did it give?
Answer: 99.4% (inactive)

Question: Which growth does the source give for `C(=C(\C1=NCCN1)n1cnc2ccccc21)/c1ccc2ccccc2c1` here?
Answer: 33.5% (inactive)

Question: `O=C(Nc1cccc(Cl)c1)Nc1nc2ccc(-c3cccc4ccccc34)cc2s1` was tested. Which growth did it give?
Answer: 24.9% (inactive)

Question: For `CCOC(=O)C1=C(C)Nc2nnc(Nc3ccccc3)n2C1c1ccccc1` (stereo not given), which growth is on record?
Answer: 73.5% (inactive)

Question: With `CC(c1ccccc1)N1C(=O)/C(=C/c2csc(C#N)n2)SC1=S` (stereo not given) as the molecule, how does the growth read?
Answer: 90.5% (inactive)

Question: How did the growth turn out when `Cn1cc(-c2nnc(N)nc2-c2cn(C)c3ccc(F)cc23)c2cc(F)ccc21` was run?
Answer: 95.2% (inactive)

Question: With `O=C(O)c1ccc(-n2cc(CNc3ccc(Cl)cc3)c(-c3ccc(F)cc3)n2)cc1` as the molecule, how does the growth read?
Answer: 89% (inactive)

Question: `C#C[C@]1(O)CC[C@H]2[C@@H]3CC=C4c5sc(-c6cccc(F)c6)nc5CC[C@]4(C)[C@H]3CC[C@@]21C` was tested. Which growth did it give?
Answer: 68.7% (inactive)

Question: Which growth does the source give for `CCOC(=O)c1c(NC(=O)c2ccc(C(C)(C)C)cc2)sc2cc(OCCN3CCCCC3)ccc12` here?
Answer: 76.2% (inactive)

Question: For `Cc1nn(-c2ccc(Cl)cc2)c(C)c1N=Nc1ccc2oc(=O)ccc2c1`, which growth is on record?
Answer: 80.3% (inactive)

Question: `NC(N)=NS(=O)(=O)c1ccc(N=NC2C(=O)NN(c3ccccc3)C2=O)cc1` (stereo not given) was tested. Which growth did it give?
Answer: 95.2% (inactive)

Question: With `CCNC(=NCCCN(C)C)N/C(N)=N/c1nc2ccccc2s1` as the molecule, how does the growth read?
Answer: 80.3% (inactive)

Question: `Cc1ccc(-c2nnc3sc(C4=Cc5ccccc5OC=C4)nn23)cc1` was tested. Which growth did it give?
Answer: 96.7% (inactive)

Question: Which growth does the source give for `CCc1ccc(NC(=O)N[C@@H](Cc2cccc(F)c2)C(=O)N[C@@H]2C(=O)N3CCC[C@H]3C(=O)N3CCCC[C@H]3C(=O)N[C@@H](C)C(=O)N3C[C@H](C)C[C@H]3C(=O)O[C@H]2C)c(F)c1` here?
Answer: 15.1% (inactive)

Question: For `C#C[C@]1(O)CC[C@H]2[C@@H]3CC=C4c5sc(Nc6cccc(C)n6)nc5CC[C@]4(C)[C@H]3CC[C@@]21C`, which growth is on record?
Answer: -1.41% (active)

Question: `Cc1cc(O)c(=O)cc2c1C[C@H]1CC(C)(C)/C=C/C[C@]3(C)Oc4cc(=O)c(O)cc(C)c4C[C@H]3C[C@H](O)[C@@]1(C)O2` was tested. Which growth did it give?
Answer: 9.28% (active)

Question: Which growth does the source give for `COc1cc([C@H]2OC[C@H]3[C@@H]2CO[C@@H]3c2ccc(O)c(OC)c2)ccc1O` here?
Answer: 82.6% (inactive)

Question: With `COc1cc2c3c(n(CCCNC4CCCCC4)c(=O)c2cc1OC)-c1cc2c(cc1C3=O)OCO2` as the molecule, how does the growth read?
Answer: -83.6% (active)

Question: `O=S(=O)(Nc1ccc(I)c(Cl)c1)c1ccc(-c2cnc(C3CC3)o2)cc1` was tested. Which growth did it give?
Answer: 20.4% (inactive)

Question: How did the growth turn out when `COc1ccc(N)cc1C(=O)Nc1cccc(-c2cc(=O)c3c(OC)c(OC)c(OC)cc3o2)c1` was run?
Answer: 74.1% (inactive)

Question: Which growth does the source give for `COc1cc2cc(Oc3ccc(NC(=O)Nc4cccc(C(F)(F)F)c4)cc3)c(C)nc2cc1OCCN(C)C` here?
Answer: 85.9% (inactive)

Question: How did the growth turn out when `CCOC(=O)C1=C(C)Nc2nc3ccccc3n2C1c1cccc(Br)c1` (stereo not given) was run?
Answer: 84.1% (inactive)

Question: `C#C[C@]1(O)CC[C@H]2[C@@H]3CC=C4c5sc(Nc6nc(C)cc(OC)n6)nc5CC[C@]4(C)[C@H]3CC[C@@]21C` was tested. Which growth did it give?
Answer: 27.5% (inactive)

Question: For `O=S(=O)(Nc1ccc(-c2nc(-c3cccc(O)c3)c(-c3ccnc(Br)c3)[nH]2)cc1)c1ccccc1`, which growth is on record?
Answer: 9.21% (active)

Question: For `CN1CCN(Cc2ccc(NC(=O)c3cncc(C#Cc4cnc5ccc(NC6CCOCC6)nn45)c3)cc2C(F)(F)F)CC1`, which growth is on record?
Answer: -15.5% (active)

Question: `COc1cc(O)c2c(c1)/C=C/C[C@H](O)[C@H](O)C(=O)/C=C\C[C@H](C)OC2=O` was tested. Which growth did it give?
Answer: 42.6% (inactive)

Question: Which growth does the source give for `O=C(CSc1ccc(-c2nc3ccccc3[nH]2)cn1)N1CCN(c2ccccc2F)CC1` here?
Answer: 57.7% (inactive)

Question: For `O=c1c2c(O)cccc2oc2c3c(cc(O)c12)O[C@H]1OC=C[C@@H]31`, which growth is on record?
Answer: 90.1% (inactive)

Question: `O=C1c2c(c3c4ccc(Br)cc4oc3c3[nH]c4ccccc4c23)C(=O)N1CCO` was tested. Which growth did it give?
Answer: 51.6% (inactive)

Question: How did the growth turn out when `C#Cc1ccc(NC(=O)c2ccc(/C=C/C(=O)c3nccn3C)cc2)c(F)c1` was run?
Answer: 29.9% (inactive)

Question: With `CCN1C(=O)N(CC)C2SC(N/N=C/c3ccccc3F)=NC21` (stereo not given) as the molecule, how does the growth read?
Answer: 29.8% (inactive)

Question: Which growth does the source give for `O=c1oc2ccc(-c3ccc(F)cc3F)cc2c(=O)n1-c1cccc(C(F)(F)F)c1` here?
Answer: 6.82% (active)

Question: Which growth does the source give for `Cc1cccc(NC(c2cc3cccc4ccc5cccc2c5c43)c2nnnn2C(C)(C)C)c1C` (stereo not given) here?
Answer: 77.5% (inactive)

Question: For `C=CCn1c(SCC(=O)Nc2cccc(C(=O)/C=C/c3ccc(C)cc3)c2)nc2ccccc2c1=O`, which growth is on record?
Answer: 72.5% (inactive)

Question: `CCOC(=O)/C=c1\sc2n(c1=O)C1C(NN=2)N(CC)C(=O)N1CC` (stereo not given) was tested. Which growth did it give?
Answer: 55.7% (inactive)

Question: `Nc1ccc(-c2nnc(SCc3ccc(O)c4ncccc34)n2-c2ccccc2)cc1` was tested. Which growth did it give?
Answer: 14.1% (inactive)

Question: Which growth does the source give for `Cc1ccc(NC(=O)c2ccc(CN3CCN(C)CC3)c(I)c2)cc1Oc1ccc(-c2[nH]nc3ncnc(N)c23)cc1` here?
Answer: 75.2% (inactive)

From PubChem BioAssay (NCI)
